# Experimental data taken from PubChem BioAssay (Tox21).
# Records with an inconclusive call do not appear. Entries that show only a call come without a potency. Activity calls are given as the source filed them. Unless noted, the call rests on the fitted dose curve; in most records, active means well fitted curve in the direction sought with a large enough effect in the repeat runs; inconclusive means weak or mixed curves; inactive means no such curve, though single readings can be large; an effect the other way counts as inactive or inconclusive.
# Columns and labels:
# [1] = qHTS assay to identify small molecule agonists of the sonic hedgehog signaling (Shh) pathway (AID 1259368; calls by dose curve;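 further: NIH/3T3-derived 3T3Gli1-Luc cells carrying a stable Gli1-driven firefly luciferase reporter; series mostly up to about 92 µM; nearly all actives have a fitted effect of over 15% in size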)
# Method in brief: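 Luminescence was read after 30 min at room temperature with luciferase reagent. Before that, 3T3Gli1-Luc cells (NIH/3T3 clone, stable Gli1-Luc reporter; 2,000/well) were exposed to compounds for 24 hr at 37C, 5% CO2, compounds being added 4 hr post-plating.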
# [2] = qHTS assay to identify small molecule antagonists of the sonic hedgehog signaling (Shh) pathway (AID 1259369; calls by dose curve; further: nearly all actives have a fitted effect of over 45% in size; further: potency means the concentration at half of the fitted maximal effect)
# Method in brief: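 Antagonist mode: compound added to 3T3 Gli1-Luc cells followed by conditioned-medium stimulation, 24 h at 37 C, 5% CO2. Inhibition taken as loss of Gli1-driven luciferase luminescence.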
# [3] = biological target: Androgen receptor (Homo sapiens) (UniProt P10275); experiment: qHTS assay to identify small molecule agonists of the androgen receptor (AR) signaling pathway in the presence of an antagonist (AID 1259381; calls by dose curve; further: nearly all actives have a fitted effect of over 15% in size)
# Chain of Androgen receptor (Homo sapiens) (P10275 whole entry, looked up): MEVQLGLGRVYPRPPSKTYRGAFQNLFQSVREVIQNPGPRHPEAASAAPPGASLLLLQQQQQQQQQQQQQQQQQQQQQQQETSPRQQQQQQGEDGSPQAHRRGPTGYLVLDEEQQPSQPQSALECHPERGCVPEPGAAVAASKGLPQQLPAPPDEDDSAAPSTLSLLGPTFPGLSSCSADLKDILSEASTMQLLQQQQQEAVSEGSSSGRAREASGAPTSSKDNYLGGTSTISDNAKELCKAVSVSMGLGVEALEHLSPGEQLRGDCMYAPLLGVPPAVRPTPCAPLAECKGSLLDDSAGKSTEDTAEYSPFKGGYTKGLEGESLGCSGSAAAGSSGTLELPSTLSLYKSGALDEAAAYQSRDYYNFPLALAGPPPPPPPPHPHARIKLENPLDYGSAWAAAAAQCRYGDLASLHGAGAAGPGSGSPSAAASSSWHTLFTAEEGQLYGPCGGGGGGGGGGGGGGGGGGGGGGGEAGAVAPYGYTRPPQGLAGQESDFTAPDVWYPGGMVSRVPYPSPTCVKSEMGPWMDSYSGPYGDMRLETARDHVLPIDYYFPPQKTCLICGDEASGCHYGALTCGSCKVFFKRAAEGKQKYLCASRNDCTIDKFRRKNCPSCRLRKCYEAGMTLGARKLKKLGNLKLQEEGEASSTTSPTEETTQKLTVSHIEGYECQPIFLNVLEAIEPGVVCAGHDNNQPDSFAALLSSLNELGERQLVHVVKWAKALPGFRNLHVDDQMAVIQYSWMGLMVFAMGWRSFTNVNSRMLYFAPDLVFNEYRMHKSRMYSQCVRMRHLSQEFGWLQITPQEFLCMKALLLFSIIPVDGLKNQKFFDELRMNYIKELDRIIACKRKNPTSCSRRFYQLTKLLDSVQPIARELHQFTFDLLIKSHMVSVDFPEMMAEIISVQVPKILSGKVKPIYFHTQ
# Method in brief: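 Agonist-mode confirmation run against 3.0 uM final nilutamide: compounds titrated at 15 concentrations onto MDA-kb2 MMTV-luciferase reporter cells. Luminescence measured with ONE-Glo following 16 hr incubation, 37C, 0% CO2.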
# [4] = qHTS assay to identify small molecule antagonists of the estrogen receptor beta (ER-beta) signaling pathway - cell viability counter screen (AID 1259382); further: nearly all actives have a fitted effect of over 55% in size; further: potency means the concentration at half of the fitted maximal effect
# Method in brief: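 Cytotoxicity was measured in the same wells by CellTiter-Glo luminescence after 30 min at room temperature. Cells were ER-beta-bla HEK293T in charcoal-stripped serum, given compound together with 1 nM E2 and incubated 16 h at 37C.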
# [5] = qHTS assay to identify small molecule agonists or antagonists of the thyroid stimulating hormone receptor (TSHR) signaling pathway - wild type cell line counter screen (AID 1259384; calls by dose curve)
# Method in brief: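 Wild-type Hek293 cells, 800/well, 18 h at 37C, then compound with Ro20-1724 for 30 min RT. cAMP by HTRF (cAMP-d2/anti-cAMP cryptate), 1 h RT, fluorescence read. 15 concentrations, triplicates.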
# [6] = biological target: Thyrotropin receptor (Homo sapiens) (UniProt P16473); experiment: qHTS assay to identify small molecule antagonists of the thyroid stimulating hormone receptor (TSHR) signaling pathway (AID 1259385; calls by dose curve; further: nearly all actives have a fitted effect of over 20% in size; further: potency means the concentration at half of the fitted maximal effect)
# Chain of Thyrotropin receptor (Homo sapiens) (P16473 whole entry, looked up): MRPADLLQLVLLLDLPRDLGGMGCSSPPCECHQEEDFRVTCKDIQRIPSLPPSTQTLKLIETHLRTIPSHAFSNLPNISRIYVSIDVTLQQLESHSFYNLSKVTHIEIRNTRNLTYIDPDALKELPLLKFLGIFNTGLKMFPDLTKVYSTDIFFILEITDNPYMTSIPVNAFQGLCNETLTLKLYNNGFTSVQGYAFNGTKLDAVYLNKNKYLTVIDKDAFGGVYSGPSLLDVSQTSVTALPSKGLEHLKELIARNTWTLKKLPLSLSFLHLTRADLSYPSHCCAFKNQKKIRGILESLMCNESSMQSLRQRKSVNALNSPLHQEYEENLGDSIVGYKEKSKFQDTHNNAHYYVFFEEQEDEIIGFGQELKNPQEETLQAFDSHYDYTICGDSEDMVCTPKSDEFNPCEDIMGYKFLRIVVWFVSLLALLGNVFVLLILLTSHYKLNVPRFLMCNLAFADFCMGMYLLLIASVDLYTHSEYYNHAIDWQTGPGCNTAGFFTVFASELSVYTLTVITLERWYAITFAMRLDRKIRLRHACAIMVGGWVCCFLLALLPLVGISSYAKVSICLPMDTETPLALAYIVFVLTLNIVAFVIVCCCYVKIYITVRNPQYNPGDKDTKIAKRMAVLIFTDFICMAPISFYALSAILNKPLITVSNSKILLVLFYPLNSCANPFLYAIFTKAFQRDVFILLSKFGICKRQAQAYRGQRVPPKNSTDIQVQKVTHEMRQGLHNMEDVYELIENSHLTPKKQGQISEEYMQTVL
# Method in brief: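 TSHR-HEK293 cells (800/well) plated 18 h, then compounds with Ro20-1724 and TSH at 1.5 ng/mL final, 30 min at room temperature. cAMP quantified by HTRF (cAMP-d2/anti-cAMP-cryptate, 1 h); 15 concentrations in triplicate.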
# [7] = qHTS assay to identify small molecule agonists of the estrogen receptor alpha (ER-alpha) signaling pathway in the presence of an antagonist - cell viability counter screen (AID 1259386); further: nearly all actives have a fitted effect of over 30% in size; further: potency means the concentration at half of the fitted maximal effect
# Method in brief: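 Compounds tested at 15 concentrations for 22 h at 37C alongside 10.0nM (final) ICI-182,780 antagonist, in VM7Luc4E2 cells grown in phenol red-free, charcoal-stripped medium. Viability read by CellTiter-Fluor fluorescence after 1 h reagent incubation.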
# [8] = biological target: Progesterone receptor (Homo sapiens) (UniProt P06401); experiment: qHTS assay to identify small molecule agonists of the progesterone receptor (PR) signaling pathway (AID 1346784; calls by dose curve; further: nearly all actives have a fitted effect of over 30% in size)
# Chain of Progesterone receptor (Homo sapiens) (P06401 whole entry, looked up): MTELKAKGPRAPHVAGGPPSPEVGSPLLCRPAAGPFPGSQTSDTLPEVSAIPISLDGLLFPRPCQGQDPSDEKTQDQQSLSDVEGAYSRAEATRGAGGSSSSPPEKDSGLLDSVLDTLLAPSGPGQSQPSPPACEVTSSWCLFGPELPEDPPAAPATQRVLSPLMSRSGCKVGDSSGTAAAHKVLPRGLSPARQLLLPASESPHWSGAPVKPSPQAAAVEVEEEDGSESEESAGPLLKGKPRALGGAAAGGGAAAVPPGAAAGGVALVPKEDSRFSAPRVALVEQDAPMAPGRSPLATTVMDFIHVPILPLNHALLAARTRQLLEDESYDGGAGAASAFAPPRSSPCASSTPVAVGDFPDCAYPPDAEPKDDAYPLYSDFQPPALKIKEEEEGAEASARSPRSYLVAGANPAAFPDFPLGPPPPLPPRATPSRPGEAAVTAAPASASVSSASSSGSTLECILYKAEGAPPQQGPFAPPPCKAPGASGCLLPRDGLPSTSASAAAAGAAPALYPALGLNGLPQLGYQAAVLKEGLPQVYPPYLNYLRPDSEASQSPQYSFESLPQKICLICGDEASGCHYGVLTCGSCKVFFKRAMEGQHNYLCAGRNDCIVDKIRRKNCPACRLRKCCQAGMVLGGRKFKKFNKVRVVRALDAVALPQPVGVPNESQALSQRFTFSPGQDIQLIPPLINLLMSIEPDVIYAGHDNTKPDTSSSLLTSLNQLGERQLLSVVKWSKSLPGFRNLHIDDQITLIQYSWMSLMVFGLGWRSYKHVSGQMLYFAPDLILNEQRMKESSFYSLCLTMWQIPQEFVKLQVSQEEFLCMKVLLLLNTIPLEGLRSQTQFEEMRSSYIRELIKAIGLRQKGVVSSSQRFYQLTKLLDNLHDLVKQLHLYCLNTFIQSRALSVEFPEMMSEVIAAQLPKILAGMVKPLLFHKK
# Method in brief: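 Seed PR-UAS-bla HEK 293T cells (2% charcoal-stripped FBS), incubate 6 hr at 37C; add compounds in DMSO, 16 hr at 37C; add LiveBLAzer B/G substrate, 2 hr RT; read fluorescence intensity.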
# [9] = biological target: Progesterone receptor (Homo sapiens) (UniProt P06401); experiment: qHTS assay to identify small molecule antagonists of the progesterone receptor (PR) signaling pathway (AID 1346795; active means well fitted inhibition curve with a large enough effect in the signal ratio in the repeat runs, not every such curve was filed as active; the % refers to the signal ratio; further: potency means the concentration at half of the fitted maximal effect)
# Method in brief: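 Screening used a GripTite HEK293T line with PR-responsive UAS-beta-lactamase. Cells were challenged with compound in the presence of 1 nM R5020 final for 16 hr at 37C; B/G FRET substrate, 2 hr room temperature, fluorescence.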
# [10] = qHTS assay to identify small molecule antagonists of the progesterone receptor (PR) signaling pathway - cell viability counter screen (AID 1346798); further: nearly all actives have a fitted effect of over 50% in size; further: potency means the concentration at half of the fitted maximal effect
# Method in brief: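 Measures cytotoxicity in parallel with the PR antagonist reporter read: HEK293T PR-UAS-bla cells get compound and R5020 for 16 hr, and remaining viable cells are quantified by CellTiter-Glo luminescence.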
# [11] = qHTS assay to identify small molecule antagonists of the TGF-beta/Smad signaling pathway - cell viability counter screen (AID 1346824); further: nearly all actives have a fitted effect of over 50% in size
# Method in brief: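 SBE-bla HEK 293T cells, incubated overnight, then compound plus 0.25 ng/mL TGF-beta1 (stock added) for 5 hr at 37 C. Viability was read in the same wells by CellTiter-Glo luminescence after 30 min at room temperature.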
# [12] = qHTS assay to identify small molecule agonists of the TGF-beta/Smad signaling pathway - cell viability counter screen (AID 1346829); further: top concentration of the series differs between compounds; nearly all actives have a fitted effect of over 45% in size
# Method in brief: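 Cytotoxicity counter screen: CellTiter-Glo luminescence (30 min, room temperature) measured in the SBE-bla HEK 293T reporter wells after 5 hr compound treatment at 37 C and the 2 hr substrate step.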
# [13] = qHTS assay to identify small molecule agonists of the TGF-beta/Smad signaling pathway (AID 1346859; active means well fitted activation curve with a large enough effect in the signal ratio in the repeat runs, not every such curve was filed as active; the % refers to the signal ratio; further: series mostly up to about 77 µM)
# Method in brief: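 Beta-lactamase reporter activity downstream of Smad binding elements was measured in stably transfected HEK 293T cells; compounds were incubated for 5 hr, substrate for 2 hr at room temperature.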
# [14] = biological target: Thyrotropin-releasing hormone receptor (Homo sapiens) (UniProt P34981); experiment: qHTS assay to identify small molecule antagonists of the thyrotropin-releasing hormone receptor (TRHR) signaling pathway (AID 1346877; active means well fitted inhibition curve with a large enough effect in the repeat runs, not every such curve was filed as active; further: series mostly up to about 51 µM)
# Chain of Thyrotropin-releasing hormone receptor (Homo sapiens) (P34981 whole entry, looked up): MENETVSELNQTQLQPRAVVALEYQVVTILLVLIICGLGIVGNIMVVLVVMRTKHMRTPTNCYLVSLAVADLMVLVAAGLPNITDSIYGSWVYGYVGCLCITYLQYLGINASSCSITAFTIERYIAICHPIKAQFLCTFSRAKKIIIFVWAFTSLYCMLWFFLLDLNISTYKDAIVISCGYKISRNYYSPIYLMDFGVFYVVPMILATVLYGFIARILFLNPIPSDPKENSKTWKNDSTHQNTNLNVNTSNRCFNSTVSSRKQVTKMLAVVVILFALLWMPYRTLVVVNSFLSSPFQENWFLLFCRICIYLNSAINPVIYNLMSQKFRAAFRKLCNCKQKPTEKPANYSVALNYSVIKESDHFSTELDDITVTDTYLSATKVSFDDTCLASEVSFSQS
# Method in brief: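 Antagonist mode: after a 5 min room-temperature compound exposure, cells were stimulated with 1 nM (final) TRH. Dye-loaded TRHR-HEK293 cells were used, and calcium-dependent fluorescence was followed for 3 min, with 15-point titrations run in triplicate.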
# [15] = qHTS assay to identify small molecule agonists of the estrogen receptor beta (ER-beta) signaling pathway - cell viability counter screen (AID 1259380); further: nearly all actives have a fitted effect of over 30% in size; further: potency means the concentration at half of the fitted maximal effect
# Method in brief: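 Cell viability counter screen: CellTiter-Glo luminescence (30 min, room temperature) measured in the same wells as the beta-lactamase readout, after 16 hr compound exposure at 37C of ER-beta-bla HEK293T cells in 2% charcoal-stripped FBS medium.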
# [16] = biological target: Estrogen receptor (Homo sapiens) (UniProt P03372); experiment: qHTS assay to identify small molecule agonists of the estrogen receptor alpha (ER-alpha) signaling pathway in the presence of an antagonist (AID 1259383; calls by dose curve; further: top concentration of the series differs between compounds; nearly all actives have a fitted effect of over 15% in size)
# Chain of Estrogen receptor (Homo sapiens) (P03372 whole entry, looked up): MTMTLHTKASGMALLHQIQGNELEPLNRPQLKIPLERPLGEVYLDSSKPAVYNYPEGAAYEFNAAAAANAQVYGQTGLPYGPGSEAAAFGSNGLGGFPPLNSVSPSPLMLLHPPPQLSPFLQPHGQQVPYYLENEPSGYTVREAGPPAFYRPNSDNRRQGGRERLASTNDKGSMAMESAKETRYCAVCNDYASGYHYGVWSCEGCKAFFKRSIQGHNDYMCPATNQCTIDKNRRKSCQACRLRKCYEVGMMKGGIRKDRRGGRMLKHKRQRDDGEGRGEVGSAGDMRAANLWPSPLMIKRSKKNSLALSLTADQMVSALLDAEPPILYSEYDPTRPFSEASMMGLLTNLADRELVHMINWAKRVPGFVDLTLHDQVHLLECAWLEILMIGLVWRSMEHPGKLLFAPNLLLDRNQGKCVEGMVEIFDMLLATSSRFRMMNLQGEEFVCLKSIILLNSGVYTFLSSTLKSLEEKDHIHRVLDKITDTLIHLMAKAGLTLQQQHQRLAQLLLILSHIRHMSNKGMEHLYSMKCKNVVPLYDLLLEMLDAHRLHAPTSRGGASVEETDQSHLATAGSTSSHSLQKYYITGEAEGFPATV
# Method in brief: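 Agonist-mode confirmation run in the presence of 10.0nM (final) ICI-182,780 antagonist. The reporter was ERE-driven luciferase in VM7Luc4E2 cells, grown in charcoal-stripped serum. Cells were exposed to 15-concentration compound series for 22hr, then ONE-Glo luminescence was read.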
# [17] = qHTS assay to identify small molecule agonists of the progesterone receptor (PR) signaling pathway - cell viability counter screen (AID 1346799; calls by dose curve; further: nearly all actives have a fitted effect of over 45% in size; further: potency means the concentration at half of the fitted maximal effect)
# Method in brief: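 Using the same plates as the PR reporter screen, HEK293T PR-UAS-bla cells received compounds for 16 hr at 37C and were then lysed with CellTiter-Glo; luminescence was read 30 min later at room temperature.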
# [18] = biological target: Estrogen receptor beta (Homo sapiens) (UniProt Q92731); experiment: qHTS assay to identify small molecule agonists of the estrogen receptor beta (ER-beta) signaling pathway (AID 1259377; active means well fitted activation curve with a large enough effect in the signal ratio in the repeat runs, not every such curve was filed as active; the % refers to the signal ratio)
# Chain of Estrogen receptor beta (Homo sapiens) (Q92731 whole entry, looked up): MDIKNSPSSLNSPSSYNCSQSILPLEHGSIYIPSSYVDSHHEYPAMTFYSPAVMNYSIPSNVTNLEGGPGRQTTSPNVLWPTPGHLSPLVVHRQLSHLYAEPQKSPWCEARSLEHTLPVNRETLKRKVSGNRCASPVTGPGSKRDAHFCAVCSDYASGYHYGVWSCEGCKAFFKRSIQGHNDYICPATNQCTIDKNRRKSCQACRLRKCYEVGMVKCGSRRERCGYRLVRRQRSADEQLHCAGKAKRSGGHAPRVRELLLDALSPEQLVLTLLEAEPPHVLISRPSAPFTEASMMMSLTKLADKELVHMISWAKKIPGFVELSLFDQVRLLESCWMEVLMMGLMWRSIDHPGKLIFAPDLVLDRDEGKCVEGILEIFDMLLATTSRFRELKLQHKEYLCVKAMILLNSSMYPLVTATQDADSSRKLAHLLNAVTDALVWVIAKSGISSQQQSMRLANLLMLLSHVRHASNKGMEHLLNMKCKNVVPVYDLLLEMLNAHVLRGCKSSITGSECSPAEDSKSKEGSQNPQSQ
# Method in brief: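 Screening used GripTite ER-beta-UAS-bla cells held in 2% charcoal-stripped FBS medium. After overnight (16 hr) compound incubation at 37C, beta-lactamase activity was detected with a FRET substrate by fluorescence.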
# [19] = biological target: Estrogen receptor beta (Homo sapiens) (UniProt Q92731); experiment: qHTS assay to identify small molecule antagonists of the estrogen receptor beta (ER-beta) signaling pathway (AID 1259378; active means well fitted inhibition curve with a large enough effect in the signal ratio in the repeat runs, not every such curve was filed as active; the % refers to the signal ratio; further: potency means the concentration at half of the fitted maximal effect)
# Method in brief: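 ER-beta-UAS-bla HEK293T cells in 2% charcoal-stripped FBS medium treated with compound plus 1nM final 17-beta-estradiol for 16 hr at 37C. Beta-lactamase reporter read by FRET substrate fluorescence after 2 hours at room temperature.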
# [20] = qHTS assay to identify small molecule agonists of the androgen receptor (AR) signaling pathway in the presence of an antagonist - cell viability counter screen (AID 1259379); further: nearly all actives have a fitted effect of over 25% in size; further: potency means the concentration at half of the fitted maximal effect
# Method in brief: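 Cytotoxicity counter-screen run in the same wells as the nilutamide-challenged (3.0 µM final) AR agonist assay in MDA-kb2 cells. Compounds tested at 15 concentrations for 16 h, 37 °C without CO2; CellTiter-Fluor fluorescence read.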
Compound,Potency [1],Potency [2],Potency [3],Potency [4],outcome [5],Potency [6],Potency [7],Potency [8],Potency [9],Potency [10],Potency [11],Potency [12],Potency [13],outcome [14],Potency [15],Potency [16],Potency [17],Potency [18],Potency [19],Potency [20]
C=CCc1ccccc1OCC(O)CNC(C)C (stereo not drawn),inactive,inactive,inactive,inactive,inactive,inactive,inactive,inactive,inactive,inactive,inactive,inactive,inactive,inactive,–,–,–,–,–,–
CC(=O)NC1(c2cccc(F)c2)CCN(CC[C@@]2(c3ccc(Cl)c(Cl)c3)CN(c3ccccc3)C(=O)CO2)CC1,inactive,24.4 µM (active),–,21.7 µM (active),inactive,inactive,inactive,–,48.7 µM (active),38.7 µM (active),inactive,inactive,–,inactive,24.4 µM (active),inactive,21.7 µM (active),–,–,–
COc1ccccc1N1CCN(CC(O)COc2cccc3ccccc23)CC1 (stereo not drawn),inactive,–,–,5.96 µM (active),inactive,inactive,inactive,inactive,–,–,inactive,inactive,inactive,–,5.96 µM (active),–,33.5 µM (active),inactive,23.7 µM (active),inactive
O=C(O)CCCCCCCCCCCBr,inactive,–,–,inactive,–,–,inactive,–,inactive,inactive,inactive,inactive,–,inactive,–,inactive,–,inactive,inactive,inactive
O=[N+]([O-])c1ccc(Nc2ccc(Nc3ccccc3)c(S(=O)(=O)O)c2)c([N+](=O)[O-])c1,inactive,inactive,–,inactive,inactive,–,54.5 µM (active),–,inactive,inactive,inactive,inactive,inactive,inactive,inactive,–,inactive,–,–,–
CC/C=C1/OC(=O)c2ccccc21,inactive,–,inactive,inactive,–,–,inactive,inactive,inactive,inactive,inactive,inactive,inactive,–,inactive,–,–,inactive,inactive,inactive
CN1CCCC(n2nc(Cc3ccc(Cl)cc3)c3ccccc3c2=O)CC1 (stereo not drawn),inactive,2.66 µM (active),–,–,inactive,26.6 µM (active),–,–,–,26.6 µM (active),–,inactive,inactive,inactive,26.6 µM (active),inactive,13.3 µM (active),–,–,–
O=C(OCC(O)CO)c1ccccc1Nc1ccnc2cc(Cl)ccc12 (stereo not drawn),inactive,7.5 µM (active),inactive,–,–,–,inactive,–,21.1 µM (active),–,inactive,inactive,inactive,inactive,–,inactive,–,–,–,–
CNC(=O)c1cnn(-c2nc(N)c3ncn([C@@H]4O[C@H](CO)[C@@H](O)[C@H]4O)c3n2)c1,inactive,inactive,–,inactive,inactive,inactive,inactive,inactive,inactive,–,inactive,inactive,inactive,inactive,inactive,inactive,inactive,–,–,–
C=C1c2cccc(O)c2C(O)=C2C(=O)[C@]3(O)C(O)=C(C(N)=O)C(=O)[C@@H](N(C)C)[C@@H]3[C@@H](O)[C@H]12,inactive,–,–,inactive,–,–,inactive,inactive,inactive,inactive,inactive,inactive,inactive,inactive,inactive,inactive,inactive,inactive,inactive,inactive
C=CC(=O)[O-].C=CC(=O)[O-].[Zn+2],inactive,–,–,inactive,inactive,–,–,–,–,67 µM (active),inactive,inactive,inactive,–,inactive,inactive,–,inactive,inactive,inactive
CN1CC(=O)N2[C@H](c3ccc4c(c3)OCO4)c3[nH]c4ccccc4c3C[C@@H]2C1=O,inactive,inactive,–,inactive,inactive,inactive,–,inactive,inactive,inactive,inactive,inactive,inactive,inactive,inactive,inactive,inactive,–,–,–
C1COC1,inactive,–,inactive,inactive,inactive,inactive,inactive,inactive,inactive,inactive,inactive,inactive,inactive,inactive,inactive,inactive,inactive,inactive,inactive,inactive
CC[C@]1(O)C[C@H]2CN(CCc3c([nH]c4ccccc34)[C@@](C(=O)OC)(c3cc4c(cc3OC)N(C=O)[C@H]3[C@@](O)(C(=O)OC)[C@H](OC(C)=O)[C@]5(CC)C=CCN6CC[C@]43[C@@H]65)C2)C1,inactive,0.0266 µM (active),inactive,inactive,inactive,inactive,inactive,inactive,–,–,–,inactive,inactive,inactive,–,inactive,–,–,–,–
OCCN1CCN(CCCN2c3ccccc3Sc3ccc(Cl)cc32)CC1,inactive,11.9 µM (active),–,13.3 µM (active),inactive,29.8 µM (active),inactive,–,–,23.7 µM (active),–,inactive,inactive,inactive,23.7 µM (active),inactive,13.3 µM (active),–,–,–
C/C=C/C=C/C=O,inactive,–,inactive,inactive,–,–,–,inactive,–,inactive,inactive,inactive,inactive,inactive,inactive,inactive,inactive,inactive,inactive,inactive
COc1cc(C(=O)NC2CCN(C)CC2)ccc1Nc1ncc2c(n1)N(C1CCCC1)CC(F)(F)C(=O)N2C,inactive,0.112 µM (active),inactive,15.8 µM (active),–,11.2 µM (active),–,inactive,–,–,–,–,–,inactive,22.3 µM (active),inactive,–,–,–,–
CC1=C(Br)C(=O)C(Br)=C/C1=C(/c1ccccc1S(=O)(=O)O)c1cc(Br)c(O)c(Br)c1C,inactive,–,–,inactive,–,–,18.6 µM (active),inactive,inactive,inactive,inactive,inactive,inactive,inactive,inactive,–,inactive,inactive,inactive,18.6 µM (active)
